Measurements reported in the supplement of paper PMC13380429.

Test system: Vero E6 infected with SARS-CoV-2
Experiment: inhibition of SARS-CoV-2 cytopathic effect; higher = more antiviral protection, active = above 15
Conditions: 48 h

Measured: inhibition of SARS-CoV-2 cytopathic effect

COc1ccc(CCNCC(O)COc2cccc(C)c2)cc1OC (stereo not given) [bevantolol]
inactive: 1 nM -3.29% | 8.33 nM -3.57% | 100 nM -4.47% | 833.33 nM -3.25% | 10000 nM -5.37%

Nc1nonc1/C(=N/O)Nc1ccc(F)c(Cl)c1
inactive: 1 nM 5.29% | 8.33 nM 3.44% | 100 nM 2.09% | 833.33 nM 0.57% | 10000 nM -2.02%

C[C@H](Nc1ncnc2nc[nH]c12)c1cc2cccc(Cl)c2c(=O)n1-c1ccccc1 [duvelisib]
inactive: 1 nM -1.06% | 8.33 nM -0.83% | 100 nM -1.82% | 833.33 nM 0.25% | 10000 nM -3.79%

COc1cccc(N(C)C(=S)Oc2ccc3c(c2)CCCC3)n1 [liranaftate]
inactive: 1 nM -2.95% | 8.33 nM 1.62% | 100 nM 0.18% | 833.33 nM -0.32% | 10000 nM 1.9%

O=C(O)CCn1c2c(c3ccccc31)C[C@H](NS(=O)(=O)c1ccc(F)cc1)CC2 [ramatroban]
inactive: 1 nM -0.49% | 8.33 nM 0.09% | 100 nM 0.01% | 833.33 nM 0.06% | 10000 nM 2.02%

CNC(C)(C)Cc1ccccc1 [mephentermine]
inactive: 1 nM -6.95% | 8.33 nM -4.1% | 100 nM -6.2% | 833.33 nM -3.76% | 10000 nM 2.65%

Cc1c(Cl)cccc1Nc1ccccc1C(=O)O [tolfenamic-acid]
inactive: 1 nM -1.57% | 8.33 nM -0.57% | 100 nM 1.25% | 833.33 nM 0.34% | 10000 nM -0.7%

COc1cc(Br)c(Nc2nc(-c3c(C)nc4ncccn34)cs2)c(Br)c1
inactive: 1 nM -0.04% | 8.33 nM 0.45% | 100 nM 1.74% | 833.33 nM -3.16% | 10000 nM 10.6%

CC(=O)[C@H]1CC[C@H]2[C@@H]3CC=C4C[C@@H](O)CC[C@]4(C)[C@H]3CC[C@]12C [pregnenolone]
inactive: 1 nM -0.59% | 8.33 nM 3.91% | 100 nM -5.44% | 833.33 nM -1.71% | 10000 nM -3.04%

COc1cc2c(NC3CCN(C)CC3)nc(N3CCCN(C)CC3)nc2cc1OCCCN(C)C
inactive: 1 nM 2.93% | 8.33 nM 3.22% | 100 nM 3.09% | 833.33 nM 3.57% | 10000 nM 4.51%

CC(=O)O[C@H]1C[C@@]2(C)[C@@H](C[C@@H](O)[C@H]3[C@@]4(C)CC[C@@H](O)[C@@H](C)[C@@H]4CC[C@@]32C)/C1=C(\CCC=C(C)C)C(=O)O [fusidic-acid]
inactive: 1 nM -0.53% | 8.33 nM 0.07% | 100 nM -1.13% | 833.33 nM -8.51% | 10000 nM -1.02%

COC(=O)C1=C(C)NC(C)=C(C(=O)OC)C1c1ccccc1[N+](=O)[O-] [nifedipine]
inactive: 1 nM -0.99% | 8.33 nM 0.14% | 100 nM -0.27% | 833.33 nM 3.23% | 10000 nM 4.43%

CCCCCCCCCCCCCCCC[N+](C)(C)Cc1ccccc1 [benzyldimethylhexadecylammonium]
inactive: 1 nM 2.1% | 8.33 nM 0.11% | 100 nM -1.57% | 833.33 nM -0.97% | 10000 nM -13.2%

CC(=O)O[C@H]1C[C@@H]2CC[C@@H]3[C@H](CC[C@@]4(C)[C@H]3C[C@H]([N+]3(C)CCCCC3)[C@@H]4OC(C)=O)[C@@]2(C)C[C@@H]1[N+]1(C)CCCCC1 [pancuronium]
inactive: 1 nM -2.97% | 8.33 nM -1.22% | 100 nM -0.15% | 833.33 nM -0.93% | 10000 nM -1.28%

Clc1ccc(COC(Cn2ccnc2)c2ccc(Cl)cc2Cl)c(Cl)c1 (stereo not given) [miconazole]
inactive: 1 nM -1.92% | 8.33 nM 0.22% | 100 nM -0.38% | 833.33 nM 0.7% | 10000 nM -4.16%

Cc1c(C)c2c(c(C)c1O)CCC(C)(C(=O)O)O2 (stereo not given) [trolox]
inactive: 1 nM 4.59% | 8.33 nM 3.64% | 100 nM 1.16% | 833.33 nM 6.02% | 10000 nM 2.14%

CCCN(CCc1cccs1)[C@H]1CCc2c(O)cccc2C1 [rotigotine]
inactive: 1 nM 0.32% | 8.33 nM -0.89% | 100 nM 1.13% | 833.33 nM -1.26% | 10000 nM -6.53%

COC(=O)[C@@H](N)CS [mecysteine]
inactive: 1 nM 2.04% | 8.33 nM -0.66% | 100 nM -0.44% | 833.33 nM 2.25% | 10000 nM 2.07%
